About 79,000 compounds went through this panel and 15% of them were active in at least one assay; those are over-represented in the sample as a whole. Rule as the data show it: active = growth inhibition above about 70%; inactive = the rest.
What was measured:
[1] = NCI Yeast Anticancer Drug Screen. Data for the rad50 strain (AID 155);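 also: 0% = growth of vehicle-only cultures of the same strain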; conditions: S. cerevisiae rad50 strain growth inhibition; at 50.0 µM; hits give high values
Method in brief: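 Compounds were tested on a yeast strain with an engineered DNA damage repair alteration; the reported value is growth inhibition normalised to vehicle treatment.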

[2] = NCI Yeast Anticancer Drug Screen. Data for the mec2-1 strain (AID 157); conditions: S. cerevisiae mec2-1 strain, at 50.0 µM, hits give high values
Method in brief: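 Test agents were screened against the mec2-1 yeast strain, with defined DNA repair or cell cycle alteration. Growth was scored as inhibition against vehicle-only controls.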

[3] = NCI Yeast Anticancer Drug Screen. Data for the sgs1 mgt1 strain (AID 161);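 also: 0% = growth of cultures given vehicle only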; conditions: S. cerevisiae sgs1 mgt1 strain, at 50.0 µM, hits give high values
Method in brief: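 Inhibition of yeast growth, normalised to vehicle-treated controls, is reported for a strain bearing genetic alterations in DNA damage repair.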

[4] = NCI Yeast Anticancer Drug Screen. Data for the cln2 rad14 strain (AID 165);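 also: 0% = growth equal to vehicle treated cultures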; conditions: S. cerevisiae cln2 rad14 strain, at 50.0 µM, hits give high values
Method in brief: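 Growth of compound-exposed yeast (cln2 rad14 genotype) measured and expressed as inhibition relative to vehicle.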

[5] = NCI Yeast Anticancer Drug Screen. Data for the bub3 strain (AID 167); conditions: S. cerevisiae bub3 mutant strain, at 50.0 µM, hits give high values
Method in brief: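 Growth of a checkpoint-deficient yeast mutant is measured after compound exposure. Values represent inhibition relative to vehicle.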

[6] = NCI Yeast Anticancer Drug Screen. Data for the mlh1 rad18 strain (AID 175); conditions: S. cerevisiae mlh1 rad18 strain growth inhibition; at 50.0 µM; hits give high values
Method in brief: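 In this whole-cell yeast screen, a strain with altered DNA damage repair is challenged with compound, and its growth is measured against matched vehicle-treated controls.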

Measured: growth inhibition

O=C(CSC1=NCCN1)c1ccccc1
inactive: [1] -17.9% | [2] 6.3% | [3] -27.1% | [4] -57.9% | [5] 8.55% | [6] 11.6%

Cc1cc(C)c(C(=O)CSC(=N)N)c(C)c1
inactive: [1] -4.45% | [2] 11.3% | [3] 7.5% | [4] -6.6% | [5] 9.55% | [6] 2.4%

CCCCCCCCCC(=O)N/N=C/c1ccccc1Cl
inactive: [1] 9.95% | [2] 36.1% | [3] 29.6% | [4] -9.5% | [5] 19.3% | [6] 30.4%

CCCc1c(Cl)nc(Cl)nc1Cl
inactive: [1] -8.75% | [2] 26.8% | [3] 11.8% | [4] -54.8% | [5] 5.2% | [6] -22.4%

CN1N=C2c3ccccc3OC(c3ccccc3)[C@H]2C1c1ccccc1 (stereo partly specified)
inactive: [1] -46.8% | [2] -47.2% | [3] -40.2% | [4] -3.8% | [5] -61.4% | [6] -41.7%

CC(C)(C)C1=CC(=O)CCC1
inactive: [1] -37.6% | [2] -31.2% | [3] -16.4% | [4] -8.1% | [5] -26.9% | [6] 5.65%

CCOC(=O)c1c[nH]c2ccc3c(nc(C)n3C)c2c1=O
inactive: [1] -7.95% | [2] -1.05% | [3] -5.2% | [4] 11.9% | [5] -21.4% | [6] -47.5%

NC(=O)NCP(=O)(CNC(N)=O)CNC(N)=O
inactive: [1] -20% | [2] -7.3% | [3] -4.25% | [4] -20.4% | [5] 32.8% | [6] 4.95%

C=C1CC2(CCC3C4CC=C5CC(O)CCC5(C)C4CCC32C)OC1=O (stereo unspecified)
inactive: [1] 2.9% | [2] 11.7% | [3] 6.45% | [4] 46.3% | [5] 8.15% | [6] 15.2%

COC(=O)c1cccc(=O)o1
inactive: [1] 2.55% | [2] 0.1% | [3] -18.4% | [4] -79% | [5] -1.2% | [6] 2.15%

CNC(=S)NNc1ncnc2c1ncn2-c1ccc(C)cc1
inactive: [1] -30.4% | [2] 6.3% | [3] 5.45% | [4] 29.7% | [5] 11.4% | [6] 4.25%

COC1=C(C)C(=O)C2=C(C1=O)C1C3CC4=C(C(=O)C(OC)=C(C)C4=O)C(CNC(=O)C(C)O)N3C(C#N)C(C2)N1C (stereo unspecified)
inactive: [1] 15.9% | [2] 0.85% | [3] 8.9% | [4] 32.8% | [5] -3.45% | [6] 41.5%

CNC(=O)CN(CC(=O)NC)C(=O)NC
inactive: [1] 9.95% | [2] 7.3% | [3] -18% | [4] -3.65% | [5] -2.35% | [6] 1.55%

COc1cc2c(cc1OC)C1c3ccccc3CCCN1CC2 (stereo unspecified)
inactive: [1] -40.4% | [2] -4.5% | [3] -57.5% | [4] 0.55% | [5] -23.6% | [6] -27%

CC(=O)Nc1ccc2c(c1)Cc1c(F)cc(F)cc1-2
inactive: [1] 35.9% | [2] -9% | [3] 19.6% | [4] 16.1% | [5] 21.9% | [6] 39.8%

Nc1nc(N)nc(-c2ccccc2N)n1
inactive: [1] 2.2% | [2] -7.5% | [3] -14.2% | [4] -45% | [5] -22.8% | [6] 5.6%

Cc1ccc(S(=O)(=O)N=Nc2c(O)[nH]c3c(Cl)cc(Cl)cc23)cc1
inactive: [1] -11.8% | [2] -18.8% | [3] 4.65% | [4] -1.2% | [5] -22.4% | [6] 23.2%

O=c1c(SCc2ccccc2)c(N2CCOCC2)cnn1-c1ccccc1
inactive: [1] 28.4% | [2] -1.85% | [3] 22.8% | [4] 30.1% | [5] 22.1% | [6] 7.75%

CC(O)CN(Cc1ccccc1)CC(C)O (stereo unspecified)
inactive: [1] 8.1% | [2] 28.9% | [3] -6.7% | [4] -22.9% | [5] -3.5% | [6] -14.9%

CN(C)c1cc2ccccc2oc1=O
inactive: [1] 5.3% | [2] -0.75% | [3] -2% | [4] -5.75% | [5] 9% | [6] 6.45%

C=CCc1cc(OC)c(O)c(C(=O)OCC)c1
inactive: [1] -2.35% | [2] -12.8% | [3] -3.25% | [4] 1.3% | [5] 7.65% | [6] -2.15%
